# Only some compounds are listed: those with a hit (about 2.9% of all), similar ones and a draw of the others.
# KLK7 zymogen act: proKLK7 zymogen activators, primary screen, biochemical, fluorescence intensity | Kallikrein-7 (Homo sapiens), P49862 | AID 652039, 2013 | activation, % at 7 µM | purified proKLK7, EDANS-DABCYL substrate fluorescence; 100% is mature enzyme control, 0% vehicle | 0.9% of 370,000 active;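 active = activation above the mean of all tested compounds plus 3 SD, computed per campaign excluding outliers beyond control limits, cut at about 13% in these data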
# ADAM10 inh: human ADAM10 inhibitors, primary screen, biochemical, QFRET, HTS. recombinant ADAM10, EDANS/DABCYL FRET peptide cleavage, 3 h. Disintegrin and metalloproteinase domain-containing protein 10 (Homo sapiens), O14672. 0.62% of 370,000 active. inhibition, % at 7 µM;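 active = inhibition above a per-campaign cutoff equal to the mean of compounds falling between control-based bounds plus 3 SD, cut at about 20% in these data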;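 also: 0% = DMSO wells while the 100% control is not disclosed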
# ADAM17 inh: ADAM17 inhibitors, primary screen, biochemical, QFRET. recombinant ADAM17, EDANS/DABCYL FRET peptide cleavage. 0.83% of 370,000 active. inhibition, % at 6.95 µM;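 active = inhibition above the mean of compounds lying between control limits plus 3 SD, set per campaign, cut at about 8.5% in these data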;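 also: 0% = DMSO-only wells as the low control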
# Target sequence (P78536 215-824 limits assumed): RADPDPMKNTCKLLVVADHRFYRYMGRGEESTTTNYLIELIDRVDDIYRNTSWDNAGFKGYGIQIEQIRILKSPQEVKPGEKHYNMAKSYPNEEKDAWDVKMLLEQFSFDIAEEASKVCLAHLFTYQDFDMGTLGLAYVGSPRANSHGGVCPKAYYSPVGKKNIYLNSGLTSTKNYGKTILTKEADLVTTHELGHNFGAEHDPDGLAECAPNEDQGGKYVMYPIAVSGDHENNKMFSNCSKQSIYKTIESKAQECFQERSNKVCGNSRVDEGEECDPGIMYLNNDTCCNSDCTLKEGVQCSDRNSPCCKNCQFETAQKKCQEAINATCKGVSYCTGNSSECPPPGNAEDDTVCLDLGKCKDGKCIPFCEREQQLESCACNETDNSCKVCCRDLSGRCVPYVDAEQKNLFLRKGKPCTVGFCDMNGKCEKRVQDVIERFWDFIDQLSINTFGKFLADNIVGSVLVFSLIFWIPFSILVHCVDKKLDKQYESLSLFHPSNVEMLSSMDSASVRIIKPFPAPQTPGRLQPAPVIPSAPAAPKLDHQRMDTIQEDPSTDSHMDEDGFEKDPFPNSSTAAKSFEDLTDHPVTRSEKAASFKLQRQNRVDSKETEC
# PLCb3 inh: human PLC-beta3 inhibitors, primary screen, biochemical, fluorescence; 1-phosphatidylinositol 4,5-bisphosphate phosphodiesterase beta-3 (Homo sapiens), Q01970; Purified PLC-beta3, fluorogenic substrate; AID 720704, 2013; 0.18% of 370,000 active; inhibition, % at 12.2 µM; in the data active = inhibition above about 11%;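 also: 0% = median of compound wells on plate and 100% = full blocker control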
# PLCg1 inh: PLC-gamma1 enzyme inhibitors, primary screen, biochemical, fluorescence, purified enzyme; 1-phosphatidylinositol 4,5-bisphosphate phosphodiesterase gamma-1 (Homo sapiens), P19174; fluorogenic substrate; inhibition, % at 12.2 µM; 0.84% of 370,000 active; AID 720700, 2013; in the data active = inhibition above about 9.5%
# ADAM10 confirm: human ADAM10 inhibitors, confirmation, biochemical, QFRET, triplicate; shares compounds with ADAM10 inh; ADAM10 QFRET peptide cleavage, EDANS fluorescence; inhibition, % at 6.95 µM; 1% of 2,100 active;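 active = inhibition above about 20% chosen separately for each screening run, limit read from the data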;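 also: 0% = DMSO wells and 100% = marimastat wells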
# ADAM17 ctr: ADAM17 inhibitors, counter-screen for ADAM10 exosite inhibitor project, biochemical, QFRET, high throughput; shares compounds with ADAM10 inh; ADAM17 QFRET peptide cleavage, EDANS fluorescence; inhibition, % at 6.95 µM; 0.5% of 2,100 active; AID 743214, 2013;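 active = mean triplicate inhibition above the solvent-only control wells' mean plus 3 SD, cut at about 12% in these data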;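 also: 0% = DMSO wells and 100% = marimastat wells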
# ADAM10 ctr: ADAM10 inhibitors, counter-screen for ADAM17 exosite inhibitor project, biochemical, FRET, human ADAM10. shares compounds with ADAM17 inh. recombinant ADAM10, EDANS/DABCYL FRET peptide cleavage, 3 h. inhibition, % at 6.95 µM. 47% of 2,900 active. AID 743256, 2014;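 active = mean inhibition over the triplicate runs exceeds the activity threshold set in the earlier primary screen, cut at about 20% in these data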;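 also: 0% = DMSO wells and 100% = marimastat wells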
# ADAM17 confirm: ADAM17 inhibitors, hit retest, confirmation, biochemical, QFRET peptide cleavage | shares compounds with ADAM17 inh | recombinant ADAM17, EDANS/DABCYL QFRET peptide cleavage | inhibition, % at 6.95 µM | 65% of 2,900 active | AID 743257, 2014;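 active = mean inhibition across replicates above the hit cutoff set in the primary screen, cut at about 8.5% in these data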;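 also: 0% = DMSO wells and 100% = marimastat wells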
# * marks the source's active call; other numbers are inactive results; i = inactive; nt = not tested or not shown.
SMILES,KLK7 zymogen act,ADAM10 inh,ADAM17 inh,PLCb3 inh,PLCg1 inh,ADAM10 confirm,ADAM17 ctr,ADAM10 ctr,ADAM17 confirm
O=C(COC(=O)/C=C/C(=O)OCC(=O)Nc1ccccc1F)Nc1ccccc1F,0,3,-1,-1,2,nt,nt,nt,nt
O=C(OC(c1ccc(NS(=O)(=O)c2ccccc2)cc1)(C(F)(F)F)C(F)(F)F)c1ccccc1,1,32*,13*,3,2,4,2,36*,18*
CC(C)[C@H](NS(=O)(=O)c1ccccc1)C(=O)OCC(=O)Nc1ccccc1Sc1ccccc1,0,20*,9.6*,3,3,5,2,18,9.1*
CCCCCCCCOC(=O)C1=C(C)Nc2nnnn2C1c1cccs1 (stereo not given),1,20*,10*,-2,-2,8,3,21*,8
CCCCCOc1ccc(N2C(=O)CC(N(O)c3ccccc3)C2=O)cc1 (stereo not given),6,4,1,-4,-2,nt,nt,nt,nt
CC(C)C(C#CC1CC1)N(Cc1ccc2c(c1)OCO2)C(N)=NC(=O)/C=C/c1ccccc1 (stereo not given),1,5,3,0,-1,nt,nt,nt,nt
CCOC(=O)c1sc(NC(=O)CSc2n[nH]c(CC(C)C)n2)nc1C,-1,27*,8.8*,8,7,0,0,5,-2
CC1(Cc2ccc(C(F)(F)F)o2)C(=O)Nc2ccc(-c3cccc(C(F)(F)F)c3)cc21 (stereo not given),1,28*,17*,-1,3,14,5,32*,21*
O=S(=O)(NC1=NCCC1)c1cccc(NS(=O)(=O)c2ccc(F)c(Cl)c2)c1,0,-11,-7,-5,1,nt,nt,nt,nt
NC(=O)c1ccsc1NC(=O)COC(=O)c1ccccc1F,0,-3,-1,-7,-2,nt,nt,nt,nt
O=C1C=C(O)CC(c2ccc(Cl)cc2)C1 (stereo not given),0,8,-4,-1,0,nt,nt,nt,nt
Cc1cccc(NC(=O)c2ccc(NS(=O)(=O)c3cccc4cccnc34)cc2)c1,0,24*,13*,-5,9,4,1,24*,15*
C=CCN1C(=O)[C@@H](CC(=O)NCC23CC4CC(CC(C4)C2)C3)[C@]2(C(=O)OCC)CCCCC/C=C/12,0,1,0,-2,3,nt,nt,nt,nt
O=C(Nc1ccccc1)c1cc(C2CCCCN2S(=O)(=O)Cc2cccc(C(F)(F)F)c2)on1 (stereo not given),1,30*,17*,7,8,2,1,26*,11*
O=C(CNc1cccc(Br)c1)Nc1ccc(S(=O)(=O)N2CCCCC2)cc1,0,27*,16*,0,7,8,3,32*,21*
COc1ccccc1NCc1nc2ccccc2n1C,nt,-2,-3,0,0,nt,nt,nt,nt
Cc1cccc(C)c1NC(=O)C(c1cc2ccccc2o1)N1CCN(C)CC1 (stereo not given),0,-9,-7,1,1,nt,nt,nt,nt
Cc1ccc(C)c(-c2nc3ccc(N)cc3[nH]2)c1,-1,i,-348,i,i,nt,nt,nt,nt
CSC[C@H]1CN(c2ccc(Br)cc2)C(=O)[C@@H]1CC(=O)Nc1ccccc1,1,6,4,5,3,nt,nt,nt,nt

# Compound activity as filed in PubChem.
